Bioassay records deposited in PubChem by National Center for Advancing Translational Sciences (NCATS).
Pf growth 96h = P. falciparum growth inhibition at 96 hour, primary screen for plastid delayed-death inhibitors; P. falciparum luciferase reporter growth, 96 h; Potency, µM (doses to about 28.7 µM), actives largely listed as inhibitors; 320,000 compounds, 6.9% hits; AID 504834
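Plates of compound plus infected erythrocytes (2% hematocrit, 0.05% parasitemia final) incubate 96 hours, 37 C, 5% CO2. Detection reagent added; reduced luminescence from the parasites' luciferase reporter flags inhibition.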
Sm TGR inh = inhibitors of Schistosoma mansoni thioredoxin glutathione reductase | Q962Y6 | purified TGR, DTNB reduction, TNB absorbance 405 nm | Potency, µM (top dose mostly 114 µM), actives largely listed as inhibitors | 360,000 compounds, 3% hits | AID 485364; further: nearly all actives have a fitted effect of over 60% in size
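Kinetic colorimetric format: TGR-catalysed, NADPH-driven DTNB reduction monitored via TNB absorbance. Enzyme dispensed at 20 nM; compound exposure 15 min at room temperature before reaction start.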
Pf growth 48h = inhibits P. falciparum growth in the first generation, 48 h; P. falciparum luciferase growth in erythrocytes, 48 h; Potency, µM (doses to about 28.7 µM), hits mostly inhibitors; 310,000 compounds, 5.9% hits; AID 504832
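Parasite viability was followed by luminescence of a genomically integrated firefly luciferase. Cultures held 0.1% parasitemia at 2% hematocrit (final), incubated under 5% CO2 at 37 C.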
Giardia FBPA inh = blocks Giardia fructose-bisphosphate aldolase activity; 290,000 compounds, 0.71% hits; A8B2U2; purified Giardia FBPA; AID 2451; Potency, µM (titrated, usually from 59.6 µM), most hits filed as inhibitors; further: nearly all actives have a fitted effect of over 55% in size
Target sequence (A8B2U2 whole entry, looked up): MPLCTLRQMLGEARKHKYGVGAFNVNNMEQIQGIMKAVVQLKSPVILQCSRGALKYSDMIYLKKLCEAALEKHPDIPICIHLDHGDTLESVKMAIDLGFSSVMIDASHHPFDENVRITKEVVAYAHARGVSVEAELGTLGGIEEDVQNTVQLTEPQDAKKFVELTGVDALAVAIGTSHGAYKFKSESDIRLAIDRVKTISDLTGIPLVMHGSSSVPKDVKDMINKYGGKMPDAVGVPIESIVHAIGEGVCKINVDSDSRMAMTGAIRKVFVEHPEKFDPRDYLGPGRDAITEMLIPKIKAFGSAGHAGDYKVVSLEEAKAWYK
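Giardia FBPA (40 nM reagent) was preincubated 10 min at RT with compound (up to 57.5 uM final), then substrate plus GAPDH/TPI/NAD/arsenate coupling system with diaphorase/resazurin was added; resorufin fluorescence (525/598 nm) was read after 20 min.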
HCMV inh = human cytomegalovirus inhibition. AID 1259415. HFF cells, HCMV-luciferase reporter, 72 h; hits give low values. activity change, negative = inhibition, % at 57.5 µM. 410,000 compounds, 4.5% hits; in the data active means activity change below about -60%; inconclusive means no clear call, values can overlap the other calls; inactive means above about -39%
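Luciferase read-out from HCMV-luciferase-infected HFFs (MOI 1 PFU/cell) 72 h post infection at 37C; compounds added after 16 h cell attachment; activity normalized between buffer-only basal and Salinomycin (10uM) inhibitor controls.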
Large screens that a line does not name were inactive. Hits are enriched below; roughly 14% of the tested compounds scored in any of these assays. Unless noted, the call rests on the fitted dose curve; in most records, active means well fitted curve in the direction sought with a large enough effect; inconclusive means small, poorly fitted or top-dose-only effect, or another doubt; inactive means no such curve, though single readings can be large; an effect the other way counts as inactive or inconclusive.

Cc1cc(C(F)(F)F)c(C#N)c(SCC(=O)Nc2nc3ccccc3s2)n1	HCMV inh -60
O=C(O)c1ccccc1Nc1ccc([N+](=O)[O-])c2nonc12	Sm TGR inh 35µM (no result: Pf growth 48h, HCMV inh)
Cn1c(=O)c(C(=O)CN2CCCCCC2)c(N)n(Cc2ccccc2)c1=O	Pf growth 96h inconclusive, Sm TGR inh 35µM, Pf growth 48h inconclusive
COc1cc(C(=O)OCC(=O)N2CCOCC2)c([N+](=O)[O-])cc1OC	none
Cc1ccc(C)c(CN2C(=O)c3ccccc3Sc3ccc(C(=O)NC4CCCC4)cc32)c1	HCMV inh inconclusive (no result: Pf growth 96h, Pf growth 48h, Giardia FBPA inh)
CC1OC(CCc2cccc(Cl)c2)Cc2[nH][nH]c(=O)c21 (stereo unspecified)	none (no result: Pf growth 96h, Sm TGR inh, Pf growth 48h, Giardia FBPA inh)
Cc1cc(Nc2nnnn2-c2ccccc2)n(-c2ccccc2)n1	Pf growth 96h 9.28µM (no result: Giardia FBPA inh)
Cc1cc(C)nc(N2CCCC(C(=O)Nc3nnc(C(C)(C)C)s3)C2)n1 (stereo unspecified)	none (no result: Sm TGR inh)
O=C(O)c1ccc2c(c1)C(=O)N(CCc1ccccc1)C2=O	Pf growth 96h inconclusive
Cc1ccc(CN(CC2CCCO2)C(=O)CN2C(=O)C(C(C)C)Oc3ccccc32)o1 (stereo unspecified)	Sm TGR inh 35µM, Pf growth 48h inconclusive
Cc1ccc(C)c(C(=O)COC(=O)c2ccccc2N2C(=O)C3C4CCC(C4)C3C2=O)c1 (stereo unspecified)	Sm TGR inh inconclusive, Pf growth 48h inconclusive (no result: Giardia FBPA inh)
COc1ccccc1NC1=C(Cl)C(=O)OC1OC(=O)c1ccco1 (stereo unspecified)	Sm TGR inh inconclusive
CCCCCC(C)NC(=O)c1cc(S(=O)(=O)N2CCCCC2)ccc1N1CCOCC1 (stereo unspecified)	Pf growth 96h inconclusive, Pf growth 48h 13µM (no result: Giardia FBPA inh)
Cc1nc(N)sc1C(=O)Nc1ccccc1	Pf growth 96h inconclusive
COc1cc(OC)c2c(-c3ccccc3)cc(=O)oc2c1C(CCN1CCCCC1)c1ccc(N(C)C)cc1 (stereo unspecified)	Pf growth 96h inconclusive, Pf growth 48h 10.4µM (no result: HCMV inh)
N=c1n(CCCOc2ccccc2Cl)c2ccccc2n1CC(N)=O	Pf growth 96h inconclusive, Pf growth 48h inconclusive
Fc1cc(F)c(-c2nc3ccccc3nc2-c2ccccc2)c(F)c1	none (no result: Pf growth 96h, Sm TGR inh, Pf growth 48h, Giardia FBPA inh)
Cc1oc(-c2cccc(Cl)c2)nc1CS(=O)(=O)CC(=O)NCc1ccco1	none
CC1=C(C(=O)N2CCOCC2)CC(CC(=O)NCCc2ccccn2)C(=O)N1CCCN1CCCC1=O (stereo unspecified)	none (no result: Pf growth 96h, Sm TGR inh, Pf growth 48h, Giardia FBPA inh)
COc1ccc(N(CC(=O)N2CCN(Cc3ccccc3)CC2)S(=O)(=O)c2ccccc2)cc1	Pf growth 96h 5.86µM, Pf growth 48h inconclusive, HCMV inh inconclusive (no result: Giardia FBPA inh)
O=C(Nc1cc(C(F)(F)F)ccc1N1CCOCC1)C1=COCCO1	Pf growth 96h inconclusive (no result: Giardia FBPA inh)
CC(C)=CCN1CCN(CCC2=C(C)CCCC2(C)C)CC1CCO (stereo unspecified)	Pf growth 48h 13µM, HCMV inh -66
Oc1ccc(Cl)cc1C(C#Cc1ccccc1)N1CCOCC1 (stereo unspecified)	Pf growth 96h 10µM, Sm TGR inh inconclusive, Pf growth 48h inconclusive
O=C(c1cccc(S(=O)(=O)Nc2ccc(F)cc2)c1)N1CCCC1	Pf growth 48h inconclusive (no result: Giardia FBPA inh)
CCOc1ccc(/C(O)=C2/C(=O)C(=O)N(c3nc(C)c(C)s3)C2c2ccco2)cc1 (stereo unspecified)	Sm TGR inh inconclusive, HCMV inh -90.0
N=c1nc(N)nc2n1NC(c1ccc(F)cc1)=CS2	Pf growth 96h inconclusive, HCMV inh -87.7
COc1ccc(CNC(=O)c2ccc(-c3nc(CSc4ccccc4)c(C)o3)cc2)c(OC)c1	none (no result: Pf growth 96h, Pf growth 48h, Giardia FBPA inh)
Cc1nc(CC(=O)c2ccc(O)cc2O)cs1	none
CC1Cc2cc(S(=O)(=O)N3CCC(C(=O)NCc4ccco4)CC3)ccc2N1C(=O)C1CCC1 (stereo unspecified)	Pf growth 96h inconclusive, Pf growth 48h 9.3µM, HCMV inh inconclusive
CC(C)CC1Nc2ncnc(N3CCN(c4ccccn4)CC3)c2N(Cc2ccc(Cl)cc2)C1=O (stereo unspecified)	none (no result: Pf growth 96h, Sm TGR inh, Pf growth 48h, Giardia FBPA inh)
Cc1ccc2c(c1)-c1cc(C)ccc1C2=O	none (no result: Pf growth 96h, Sm TGR inh, Pf growth 48h, Giardia FBPA inh)
COc1ccc(NC(=O)c2ccc(-c3ccc(C)c4ccccc34)o2)cc1	Sm TGR inh 45µM
CCOc1ccc(C(=O)Nc2ccc(-c3nc4cc(CC)ccc4o3)cc2)cc1	HCMV inh -74 (no result: Pf growth 96h, Pf growth 48h, Giardia FBPA inh)
Cc1ccc(O)c(C=Nc2cc(C)ccc2O)c1	Pf growth 96h inconclusive, Pf growth 48h inconclusive (no result: HCMV inh)
CCCc1nn2cc(-c3ccc(C)c(C)c3)nc2s1	HCMV inh -62.0 (no result: Pf growth 96h, Pf growth 48h, Giardia FBPA inh)
O=CN/N=C/c1c(O)ccc2ccccc12	Pf growth 96h inconclusive, Pf growth 48h inconclusive
COc1ccccc1NC(=O)c1ccccc1Nc1ccccc1	Pf growth 96h inconclusive, Pf growth 48h 5.22µM
C/C(=C\C(=O)c1ccccc1)NNC(=O)c1ccc(Cl)cc1	HCMV inh -73
NNC(=O)CN1C(c2cccc(Cl)c2)=Nc2ccc(Br)cc2C1c1ccccc1 (stereo unspecified)	Pf growth 48h 1.85µM
Cc1ccc(C(=O)OCc2nc3ccsc3c(=O)[nH]2)o1	Pf growth 48h inconclusive (no result: Giardia FBPA inh)
Cc1ccc(NC(=O)CSc2n[nH]c(C)c2[N+](=O)[O-])cc1C	HCMV inh -69
Cc1cc(C)n2nc(SCC(=O)N3CCC(C(=O)O)CC3)nc2n1	none (no result: Pf growth 96h, Sm TGR inh, Pf growth 48h, Giardia FBPA inh)
CC1C(=O)N(Cc2cn(CCC3OCCCO3)nn2)CCS(=O)(=O)N1Cc1ccc(-c2ccc(F)cc2)cc1 (stereo unspecified)	none (no result: Pf growth 96h, Sm TGR inh, Pf growth 48h, Giardia FBPA inh)
C=CCn1c(O)c(N=Nc2ccccc2C)c2ccccc21	Sm TGR inh 18µM
Cc1cccc2nc(-c3cccnc3)c(NCCC(C)C)n12	none
C/C(=N\NC(=O)C1CCCN(S(=O)(=O)c2ccccc2)C1)c1ccncc1 (stereo unspecified)	Pf growth 96h inconclusive
Cc1ccc(O)c(NC(=O)c2noc3c2CCCC3)c1	none (no result: Pf growth 96h, Pf growth 48h, Giardia FBPA inh)
CCN(C(=O)c1cc2c(=O)n3cccc(C)c3nc2n1CCCOC)C1CCCCC1	Pf growth 96h 9.3µM, Pf growth 48h inconclusive, HCMV inh inconclusive (no result: Giardia FBPA inh)
CC1(C)Oc2ccc3ccc(=O)oc3c2C(N2CCCCC2)C1O (stereo unspecified)	Sm TGR inh 35µM, Pf growth 48h inconclusive
Cn1c(SCC(=O)N2CCN(S(=O)(=O)c3ccc(Cl)cc3)CC2)nc2ccccc21	Pf growth 96h 10.4µM (no result: Pf growth 48h)
O=C(c1ccccc1F)N1CC(=O)N2[C@@H](CO)[C@H](c3ccc(Br)cc3)[C@@H]2C1	none (no result: Pf growth 96h, Sm TGR inh, Pf growth 48h, Giardia FBPA inh)
COc1ccc(-c2nnc(Nc3ccc(OC)c(C(N)=O)c3)c3ccccc23)cc1	none (no result: Pf growth 96h, Pf growth 48h, Giardia FBPA inh)
C/C=C(\C)C(=O)NCCN1C2=NC[C@H](Cc3ccccc3)N2C[C@@H]1Cc1ccc(OC)cc1	none (no result: Pf growth 96h, Sm TGR inh, Pf growth 48h, Giardia FBPA inh)
O=C(CCN1C(=O)S/C(=C/c2ccccc2)C1=O)Nc1ccc(O)c(C(=O)O)c1	Pf growth 96h inconclusive (no result: Giardia FBPA inh)
